Data on 8 compounds can be found in ChEMBL document CHEMBL3988442, “University of Dundee, Small-Polar-MMV Screening Library” (2021).

Holding throughout (parameters): scale not given: direction of the effect not stated beside the values
In assay [1] the target is Protein translocase subunit SecA (Escherichia coli (strain K12)) (UniProt P10408). The assay can be described thus: Assay to Identify E. coli SecA ATPase Inhibitors. Type of assay: functional. As to conditions: 30 µM.
In assay [2] the target is T1, Ubiquitin-activating enzyme e1, putative (Leishmania donovani (strain BPK282A1)) (UniProt E9BSI1).
T1 sequence (whole entry): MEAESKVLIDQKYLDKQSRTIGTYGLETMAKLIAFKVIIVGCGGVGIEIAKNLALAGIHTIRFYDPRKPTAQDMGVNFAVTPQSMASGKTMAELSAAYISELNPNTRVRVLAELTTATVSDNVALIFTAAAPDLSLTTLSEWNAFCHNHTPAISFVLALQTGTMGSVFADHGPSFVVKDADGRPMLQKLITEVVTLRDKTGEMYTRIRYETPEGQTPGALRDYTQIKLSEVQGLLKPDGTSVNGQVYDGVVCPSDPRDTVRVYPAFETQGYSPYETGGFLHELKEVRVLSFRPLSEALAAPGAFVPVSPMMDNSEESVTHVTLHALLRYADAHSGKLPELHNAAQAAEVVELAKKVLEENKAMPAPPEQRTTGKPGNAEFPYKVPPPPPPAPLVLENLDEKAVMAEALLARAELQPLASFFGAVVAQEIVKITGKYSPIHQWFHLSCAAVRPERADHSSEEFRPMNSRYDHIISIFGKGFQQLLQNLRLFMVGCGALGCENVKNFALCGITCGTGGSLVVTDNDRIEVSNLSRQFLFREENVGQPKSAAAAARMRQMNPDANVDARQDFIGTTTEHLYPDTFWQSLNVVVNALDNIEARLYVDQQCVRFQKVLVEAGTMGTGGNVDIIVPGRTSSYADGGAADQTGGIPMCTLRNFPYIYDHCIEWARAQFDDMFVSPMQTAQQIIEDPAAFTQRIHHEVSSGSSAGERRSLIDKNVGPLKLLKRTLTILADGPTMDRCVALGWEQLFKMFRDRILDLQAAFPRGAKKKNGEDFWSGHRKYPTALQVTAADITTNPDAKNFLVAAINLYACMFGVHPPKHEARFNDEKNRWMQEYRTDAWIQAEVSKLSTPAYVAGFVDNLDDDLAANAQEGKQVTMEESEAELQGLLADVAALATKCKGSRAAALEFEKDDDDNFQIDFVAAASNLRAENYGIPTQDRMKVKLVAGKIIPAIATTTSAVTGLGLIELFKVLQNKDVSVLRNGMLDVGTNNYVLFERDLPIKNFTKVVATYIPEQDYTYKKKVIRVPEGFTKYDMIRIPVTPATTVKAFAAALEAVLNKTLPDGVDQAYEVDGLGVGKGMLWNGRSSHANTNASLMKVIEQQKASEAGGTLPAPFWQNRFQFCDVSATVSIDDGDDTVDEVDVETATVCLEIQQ
Briefly: Leishmania donovani Ubiquitin Activating Enzyme (LdE1). The assay is classed as functional. As to conditions: 30 µM.

Assay [3] concerns the target AMP-activated protein kinase, AMPK (Homo sapiens) (UniProt P54646+O43741+P54619+Q9UGJ0+Q9Y478+Q13131+Q9UGI9). The assay can be described thus: AMP-dependent Kinase enzyme assay. An in vitro enzyme assay that detects ADP turnover that is directly proportional to AMPK activity. This uses naive AMPK that is activated during the assay with MK-8722. Type of assay: functional. Conditions: 30 µM.

For assay [4], the target named is Sialic acid-binding Ig-like lectin 9 (Homo sapiens) (UniProt Q9Y336). The assay can be described thus: Hs-Siglec9 ALPHAscreen SOP 20170721. Conditions: 10 µM.
Assay [5] relates to Trypanosoma cruzi. The assay can be described thus: Trypanosoma cruzi phosphomannomutase and mannose-1-phosphate guanylyltransferase assay. Type of assay: functional. Conditions: 10 µM.
Assay [6] concerns the target T2, Arginase-2, mitochondrial (Homo sapiens) (UniProt P78540).
T2 sequence (whole entry): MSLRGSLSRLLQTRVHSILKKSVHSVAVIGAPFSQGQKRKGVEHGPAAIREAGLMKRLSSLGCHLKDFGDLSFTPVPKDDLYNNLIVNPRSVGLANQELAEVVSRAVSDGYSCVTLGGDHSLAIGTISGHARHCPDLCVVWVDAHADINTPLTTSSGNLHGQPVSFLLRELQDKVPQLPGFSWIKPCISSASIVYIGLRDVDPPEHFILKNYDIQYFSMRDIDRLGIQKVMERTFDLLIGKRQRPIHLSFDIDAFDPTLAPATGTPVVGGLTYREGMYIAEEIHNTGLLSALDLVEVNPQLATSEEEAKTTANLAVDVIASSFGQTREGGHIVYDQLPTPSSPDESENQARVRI
The assay can be described thus: in vitro enzyme assay to detect the production of urea directly proportional to the activity of Arginase II. Further: in the data most compounds retested in dose-response had high values. As to conditions: 33.3 µM. Type of assay: functional.

Assay [7] deals with T3, Proteasome subunit beta (Trypanosoma cruzi) (UniProt O96673).
T3 sequence (whole entry): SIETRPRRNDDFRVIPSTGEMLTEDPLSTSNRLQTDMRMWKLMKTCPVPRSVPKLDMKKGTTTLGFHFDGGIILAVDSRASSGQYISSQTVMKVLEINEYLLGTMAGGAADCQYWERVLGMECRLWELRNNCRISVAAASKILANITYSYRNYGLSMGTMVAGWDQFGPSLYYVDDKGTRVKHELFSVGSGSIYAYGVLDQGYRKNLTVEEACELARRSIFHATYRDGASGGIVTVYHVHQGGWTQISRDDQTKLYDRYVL
The assay can be described thus: Trypanosoma cruzi proteasome chymotrypsin-like activity (TcProtChymo) assay. Further: in the data most compounds retested in dose-response had high values. As to conditions: 9.37 µM. The assay is classed as functional.

For assay [8], the species on record is Homo sapiens. The assay can be described thus: To identify inhibition of the IFN signalling (Jak-Stat) pathway via expression of an eGFP reporter gene under the control of an IFN-stimulated response element (ISRE) containing MxA promoter. Conditions: 30 µM. The assay is classed as functional. (Reporter assays use an easily measured gene product as a stand-in for the process of interest.)

For assay [9], the target named is T4, Tyrosyl-tRNA synthetase, putative (Trypanosoma cruzi (strain CL Brener)) (UniProt Q4DSP6).
T4 sequence (whole entry): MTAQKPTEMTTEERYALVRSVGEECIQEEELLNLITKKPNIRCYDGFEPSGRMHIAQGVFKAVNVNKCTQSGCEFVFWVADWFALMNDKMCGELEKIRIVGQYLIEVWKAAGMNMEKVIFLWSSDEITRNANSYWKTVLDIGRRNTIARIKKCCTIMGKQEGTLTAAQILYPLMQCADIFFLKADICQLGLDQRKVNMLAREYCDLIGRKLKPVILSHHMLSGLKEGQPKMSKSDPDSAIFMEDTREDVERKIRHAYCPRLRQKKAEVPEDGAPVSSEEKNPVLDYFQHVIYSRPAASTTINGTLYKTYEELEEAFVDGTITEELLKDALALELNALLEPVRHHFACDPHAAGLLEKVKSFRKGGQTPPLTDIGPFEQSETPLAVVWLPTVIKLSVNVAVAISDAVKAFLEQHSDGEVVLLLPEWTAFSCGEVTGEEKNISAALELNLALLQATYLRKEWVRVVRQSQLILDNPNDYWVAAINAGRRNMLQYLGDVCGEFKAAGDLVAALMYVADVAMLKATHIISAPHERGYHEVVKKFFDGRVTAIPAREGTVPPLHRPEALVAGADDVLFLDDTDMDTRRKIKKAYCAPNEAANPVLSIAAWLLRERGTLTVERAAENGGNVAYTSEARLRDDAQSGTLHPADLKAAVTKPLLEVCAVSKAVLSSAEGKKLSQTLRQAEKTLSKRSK
The assay can be described thus: Trypanosoma cruzi tyrosyl tRNA synthetase (TcYRS) _High Tyrosine SOP. Further: in the data most compounds retested in dose-response had high values. Conditions: 30 µM. Type of assay: functional.

In assay [10] the target is T4, Tyrosyl-tRNA synthetase, putative (Trypanosoma cruzi (strain CL Brener)). The assay can be described thus: Trypanosoma cruzi tyrosyl tRNA synthetase (TcYRS) SOP. Type of assay: functional. As to conditions: 30 µM.
In assay [11] the target is Chromo domain-containing protein 1 (Saccharomyces cerevisiae (strain ATCC 204508 / S288c) (Baker's yeast)) (UniProt P32657). The assay can be described thus: ScCHD-1 Enzyme Inhibition Assay. Further: in the data most compounds retested in dose-response had high values. The assay is classed as functional. As to conditions: 30 µM.

For some of these results: Entries with a potency or affinity are not part of this list.

Sialic acid-binding Ig-like lectin 9 (Homo sapiens), sequence (Q9Y336 whole entry): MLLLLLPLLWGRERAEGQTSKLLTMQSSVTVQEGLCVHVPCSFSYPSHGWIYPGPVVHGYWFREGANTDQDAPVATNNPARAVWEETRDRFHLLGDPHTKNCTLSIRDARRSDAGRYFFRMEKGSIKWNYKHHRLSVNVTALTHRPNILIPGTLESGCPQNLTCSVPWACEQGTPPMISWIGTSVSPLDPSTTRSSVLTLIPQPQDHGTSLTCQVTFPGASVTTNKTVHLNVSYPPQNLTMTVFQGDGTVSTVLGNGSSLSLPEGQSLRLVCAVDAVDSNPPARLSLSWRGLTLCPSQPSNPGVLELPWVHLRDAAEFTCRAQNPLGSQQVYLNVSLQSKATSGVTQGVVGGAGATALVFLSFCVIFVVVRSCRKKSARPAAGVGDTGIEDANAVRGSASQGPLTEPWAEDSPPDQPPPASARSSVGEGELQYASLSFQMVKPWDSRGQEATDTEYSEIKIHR
Chromo domain-containing protein 1 (Saccharomyces cerevisiae (strain ATCC 204508 / S288c) (Baker's yeast)), sequence (P32657 whole entry, the tested form may be a part): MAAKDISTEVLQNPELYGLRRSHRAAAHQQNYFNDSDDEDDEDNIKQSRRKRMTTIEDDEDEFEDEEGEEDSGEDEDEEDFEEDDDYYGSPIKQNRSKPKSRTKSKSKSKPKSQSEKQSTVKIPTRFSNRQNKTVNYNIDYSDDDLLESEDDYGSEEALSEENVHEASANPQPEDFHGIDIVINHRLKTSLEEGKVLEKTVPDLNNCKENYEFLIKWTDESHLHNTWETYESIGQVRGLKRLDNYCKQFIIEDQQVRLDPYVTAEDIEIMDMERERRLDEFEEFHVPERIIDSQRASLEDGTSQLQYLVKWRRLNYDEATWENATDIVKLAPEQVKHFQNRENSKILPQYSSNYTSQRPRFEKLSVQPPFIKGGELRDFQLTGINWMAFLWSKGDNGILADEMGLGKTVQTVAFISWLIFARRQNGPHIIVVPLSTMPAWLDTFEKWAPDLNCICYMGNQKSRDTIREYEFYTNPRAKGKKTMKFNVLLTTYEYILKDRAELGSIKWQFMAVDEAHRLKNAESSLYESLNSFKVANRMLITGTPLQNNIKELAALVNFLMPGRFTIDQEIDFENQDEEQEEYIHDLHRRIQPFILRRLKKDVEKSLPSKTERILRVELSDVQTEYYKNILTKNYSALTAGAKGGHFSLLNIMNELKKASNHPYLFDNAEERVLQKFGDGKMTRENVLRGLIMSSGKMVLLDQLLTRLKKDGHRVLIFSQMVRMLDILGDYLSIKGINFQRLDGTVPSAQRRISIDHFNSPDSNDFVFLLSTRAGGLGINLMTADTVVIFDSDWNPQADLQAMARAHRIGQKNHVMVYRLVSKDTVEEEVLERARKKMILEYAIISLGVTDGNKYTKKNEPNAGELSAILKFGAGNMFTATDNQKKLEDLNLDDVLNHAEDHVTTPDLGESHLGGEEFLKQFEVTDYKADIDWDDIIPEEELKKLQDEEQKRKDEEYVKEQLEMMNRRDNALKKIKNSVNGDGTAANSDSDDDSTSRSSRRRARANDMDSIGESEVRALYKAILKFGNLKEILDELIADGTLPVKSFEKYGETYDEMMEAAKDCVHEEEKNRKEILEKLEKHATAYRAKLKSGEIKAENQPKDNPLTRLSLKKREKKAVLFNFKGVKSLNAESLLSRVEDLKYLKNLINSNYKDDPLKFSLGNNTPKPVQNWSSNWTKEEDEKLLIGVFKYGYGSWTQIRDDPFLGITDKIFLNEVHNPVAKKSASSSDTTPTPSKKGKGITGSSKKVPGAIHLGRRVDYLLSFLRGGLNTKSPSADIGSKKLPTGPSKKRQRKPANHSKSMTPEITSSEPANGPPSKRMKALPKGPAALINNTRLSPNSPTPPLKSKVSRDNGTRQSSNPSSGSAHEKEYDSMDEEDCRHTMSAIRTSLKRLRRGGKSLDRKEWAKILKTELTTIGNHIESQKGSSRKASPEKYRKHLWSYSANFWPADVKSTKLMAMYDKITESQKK
Protein translocase subunit SecA (Escherichia coli (strain K12)), sequence (P10408 whole entry): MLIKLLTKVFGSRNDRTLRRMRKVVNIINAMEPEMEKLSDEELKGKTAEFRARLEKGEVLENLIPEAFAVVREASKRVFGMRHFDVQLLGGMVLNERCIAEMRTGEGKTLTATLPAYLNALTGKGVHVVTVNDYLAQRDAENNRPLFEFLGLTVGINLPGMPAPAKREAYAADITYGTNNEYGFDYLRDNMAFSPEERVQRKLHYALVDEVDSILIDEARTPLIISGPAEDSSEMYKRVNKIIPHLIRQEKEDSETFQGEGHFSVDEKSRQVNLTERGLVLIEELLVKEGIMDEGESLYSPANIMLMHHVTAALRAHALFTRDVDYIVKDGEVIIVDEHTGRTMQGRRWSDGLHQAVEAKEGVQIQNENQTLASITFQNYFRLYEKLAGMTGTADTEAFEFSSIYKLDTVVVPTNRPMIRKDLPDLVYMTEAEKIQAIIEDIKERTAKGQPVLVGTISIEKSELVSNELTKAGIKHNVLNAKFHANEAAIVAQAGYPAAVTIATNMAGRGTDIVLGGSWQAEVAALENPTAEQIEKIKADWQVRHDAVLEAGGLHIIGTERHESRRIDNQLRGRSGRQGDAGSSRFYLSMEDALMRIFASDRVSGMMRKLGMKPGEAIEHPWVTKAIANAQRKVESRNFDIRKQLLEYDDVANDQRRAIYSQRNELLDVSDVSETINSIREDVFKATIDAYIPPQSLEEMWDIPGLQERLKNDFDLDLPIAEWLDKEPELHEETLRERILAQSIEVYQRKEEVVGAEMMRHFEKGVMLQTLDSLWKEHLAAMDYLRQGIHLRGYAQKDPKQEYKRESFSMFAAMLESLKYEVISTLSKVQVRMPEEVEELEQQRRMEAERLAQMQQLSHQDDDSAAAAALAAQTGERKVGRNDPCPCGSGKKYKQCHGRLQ

Consider `Cc1nnc(NC(=O)NC2CCOc3ccccc32)s1` (stereo not drawn), for which the Percent Effect is -3.11% in [1]; 5.48% in assay [2]; -3.94% in [3]; 7.64% in assay [4]; 1.59% in assay [5]; -4.39% in [6]. The Percent Effect was 12.8% in [7]; -9.09% in assay [8]; 12.5% in assay [9]; 23.5% in [10]; 1.07% in assay [11].

Regarding `Cn1nnc2c1CCN(Cc1nccs1)C2COCc1ccccc1` (stereo not drawn), the Percent Effect in assay [1] was -2.95%; in [2] it was 2.67%; in assay [3], -19.8%; in [4] it was 5.81%; in assay [5], 1.77%; in assay [6], 5.83%. For the same compound, the Percent Effect in assay [7] is -8.9%; in assay [8], -0.293%; in assay [9] it was 7.45%; in assay [10], 8.97%; in assay [11] it was -0.607%.

In the case of `Cc1cc(C)n(C2CN(CC(=O)N(C)Cc3ccc(C)o3)C2)n1`, the Percent Effect is -4.24% in [1]; 5.26% in assay [2]; 17.1% in [3]; 6.03% in assay [4]; 2.82% in assay [5]; 3.55% in [6]. Moreover, the Percent Effect is 9.49% in [7]; -0.498% in [8]; 34% in assay [9]; 28.6% in assay [10]; -4.43% in assay [11].

As for `COCCN1CCC(CNC(=O)c2cc(C)cc(C)c2)C1` (stereo not drawn), the Percent Effect in assay [1] was -6.49%; in assay [2] it was 10.5%; in assay [3], -7.62%; in assay [4], 15.5%; in assay [5], 6.26%; in assay [6], -1.8%. The Percent Effect in assay [7] is 8.88%; in [8] it was -10.5%; in [9] it was 6.4%; in [10], 13.6%; in assay [11], -4.84%.

As to `CC(C)(C)OC(=O)NC(C)(C)c1noc(CN2CCCCC2)n1`, the Percent Effect in [1] is -5.9%; in assay [2], 8%; in assay [3], -1.12%; in [4], -1.61%; in assay [5] it was -3.02%; in [6] it was 1.04%. In addition, the Percent Effect was 9.07% in assay [7]; 13.4% in [8]; 2.73% in [9]; 8.64% in assay [10]; -7.41% in assay [11].

On to `Cc1cc2n(n1)CC(CNC1CCN(c3ccc(F)cc3)CC1)CN2` (stereo not drawn), for which the Percent Effect in assay [1] was -2.69%; in assay [2], 8.11%; in assay [3], -9.27%; in [4] it was 18.6%; in [5], 6.35%; in assay [6] it was 15.1%. Besides, the Percent Effect is -0.0858% in assay [7]; -21.8% in [8]; 1.07% in assay [9]; 18.5% in assay [10]; -6.89% in [11].

For the compound `CCn1cnnc1C1CCN(C(=O)COCCc2ccccc2)CC1`, the Percent Effect in [1] was -1.96%; in [2], 7.79%; in assay [3], 0.519%; in assay [4] it was -7.71%; in [5] it was 5%; in assay [6], -5.26%. For the same compound, the Percent Effect in assay [7] is 6.71%; in assay [8] it was -1.88%; in assay [9] it was -2.86%; in assay [10], 2.35%; in [11] it was -12.8%.

On to `CN(CCCOc1ccccc1)C(=O)CN1CCc2cncnc2C1`, for which the Percent Effect in assay [1] is -1.71%; in assay [2], 26.3%; in [3], -41.1%; in [4], 4.54%; in assay [5], 9.24%; in [6] it was -0.719%. For the same compound, the Percent Effect in assay [7] is 10.6%; in [8], -5.43%; in [9], 30.1%; in assay [10], 38.3%; in [11] it was -11.5%.
